Compounds with a hit are over-represented: about 2.2% of the library has one in this group of screens.
NPR2 activator – GC-B (human) receptor activation; HEK293-GC-B cells, CNP EC30, cGMP TR-FRET; 0% at EC30 CNP, 100% saturating CNP; 370,000 tested, 0.11% active; activation, % at 10 µM; P20594;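 active = activation at 10 µM reaching about 35% in either raw or pattern-adjusted values, limit read from the data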
PLC-beta3 inh – PLC-beta3 (human) inhibition, primary screen | Purified PLC-beta3, fluorogenic substrate, fluorescence | Q01970 | 370,000 tested, 0.18% active | inhibition, % at 12.2 µM | AID 720704; in the data active = inhibition above about 11%
NPR1 activator – GC-A (human) enzyme activation. HEK293 GC-A cells, cGMP TR-FRET, EC30 ANP; 0% at EC30 ANP, 100% saturating ANP. P16066. activation, % at 10 µM. 370,000 tested, 0.14% active; in the data active = activation above about 40%
Rce1 inhib – inhibitors of yeast Ras-converting enzyme | Q03530 | yeast membranes, quenched prenylated peptide cleavage fluorescence | calls only | 290,000 tested, 0.27% active;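 active = fall in fluorescence gain of 50% or more versus controls, with final raw signal at or below 3038400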
PfM18AAP inh – PfM18AAP enzyme inhibition. recombinant PfM18AAP, H-Glu-NHMec fluorogenic cleavage. inhibition, % at 7.35 µM. 290,000 tested, 1.2% active. AID 1822;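 active = inhibition above the campaign mean inhibition over all tested compounds plus 3 SD, cut at about 28% in these data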
PLCg1 inh – blocks human PLC-gamma1 enzyme activity. P19174. purified PLC-gamma1, fluorogenic substrate, fluorescence. inhibition, % at 12.2 µM. 370,000 tested, 0.84% active
PLCg1 ctr – PLC-gamma1 inhibition, counter-screen for PLC-beta3 hits; purified PLC-gamma1, fluorogenic substrate, fluorescence; inhibition, % at 12.3 µM; shares compounds with PLCg1 inh; 3,300 tested, 3.1% active
PLCb3 confirm – confirmation of human PLC-beta3 inhibitors; shares compounds with PLCg1 inh; purified PLC-beta3, fluorogenic substrate fluorescence; inhibition, % at 12.3 µM; 3,300 tested, 1% active; in the data active = inhibition above about 11%
Each line names hits and unclear results; the compound was inactive in the other large screens (follow-up assays come after a bar, where shown). Cut-off read from the data, not from the text of the source, unless noted: active = inhibition above about 9.5%; inactive = the rest.

CN(c1ccccc1)S(=O)(=O)c1ccc(Cl)c(C(=O)Nc2ccncc2)c1	PLCg1 inh 9.8 (no result: Rce1 inhib, PfM18AAP inh) | PLCg1 ctr inactive | PLCb3 confirm inactive
C[C@H]1[C@H](c2ccccc2)Oc2cccc(NCCc3ccccc3)c2S(=O)(=O)N1Cc1cccc(Cl)c1	none (no result: Rce1 inhib, PfM18AAP inh)
Cc1cc2oc(=O)sc2cc1NS(=O)(=O)c1cccc2cccnc12	none
CCCC[C@@H]1C(=O)N2N=Cc3ccccc3[C@H]2N2N=Cc3ccccc3[C@@H]12	none (no result: Rce1 inhib, PfM18AAP inh)
COc1ccc(Cl)cc1NC(=O)c1cccc([N+](=O)[O-])c1O	PLCg1 inh 10.0 (no result: Rce1 inhib, PfM18AAP inh) | PLCg1 ctr inactive | PLCb3 confirm inactive
CC(=O)Nc1cccc(-c2ccnc3c2CC(C(=O)NCC2CCOCC2)O3)c1 (stereo not drawn)	PLC-beta3 inh 12.6, PLCg1 inh 12.2 (no result: Rce1 inhib, PfM18AAP inh) | PLCg1 ctr inactive | PLCb3 confirm inactive
CN1CC(=O)N(CC(=O)Nc2ccc(N(C)C)cc2)c2ccccc2C1=O	PLCg1 inh 13.1 | PLCg1 ctr inactive | PLCb3 confirm inactive
Cc1ccccc1N(C)C(=O)C1CCCN1S(=O)(=O)c1cccc2cccnc12 (stereo not drawn)	none (no result: Rce1 inhib, PfM18AAP inh)
Cc1cc(C)n(-c2nc3c(c(=O)[nH]c(=O)n3C)n2C(C)C)n1	PLC-beta3 inh 13.7 | PLCg1 ctr inactive | PLCb3 confirm inactive
O=C(N/C(=C/c1ccco1)C(=O)N1CCCCCC1)c1ccccc1	none
C=CCn1c(COc2ccc(C)cc2)nnc1SCC(=O)c1ccc(-c2ccccc2)cc1	none (no result: Rce1 inhib, PfM18AAP inh)
CC(C)CNC(=O)C1CCN(Cc2ccc(OCc3ccccc3)cc2)CC1	PLCg1 inh 12 | PLCg1 ctr inactive | PLCb3 confirm inactive
COc1ccccc1-c1c(C)oc2c(CN3CCOCC3)c(O)ccc2c1=O	Rce1 inhib inconclusive
O=C(OCc1cn(Cc2ccc(F)cc2)nn1)N1CCCC1	none (no result: Rce1 inhib, PfM18AAP inh)
COc1ccc(C(C)c2cc3c(cc2OCC(=O)O)OCO3)cc1 (stereo not drawn)	PLC-beta3 inh 21.1 (no result: Rce1 inhib, PfM18AAP inh) | PLCg1 ctr inactive | PLCb3 confirm inactive
O=C(Nc1ccccc1Cl)c1ccc(-n2cccn2)c([N+](=O)[O-])c1	PLCg1 inh 11 | PLCg1 ctr inactive | PLCb3 confirm inactive
NC[C@H](Cc1ccccc1)NCCCCC1CCCCC1	none (no result: Rce1 inhib, PfM18AAP inh)
C=CCn1c(N2CCCC2)nc2c1c(=O)n(C)c(=O)n2C	PLCg1 inh 9.7 | PLCg1 ctr inactive | PLCb3 confirm inactive
Cc1ccc(NC(=O)CSc2nnc(-c3ccco3)c(-c3ccco3)n2)cc1	none
O=C(CSc1nnc(COc2ccccc2)n1-c1ccccc1)Nc1ccc2c(c1)OCCO2	none (no result: Rce1 inhib, PfM18AAP inh)
Clc1cccc(CSc2ncnc3sc4c(c23)CCCC4)c1	none (no result: Rce1 inhib, PfM18AAP inh)
CCOC(=O)c1c(S(=O)(=O)Nc2ccc(F)cc2Cl)c(C)n(C)c1C	PLCg1 inh 11 | PLCg1 ctr inactive | PLCb3 confirm inactive
COC(=O)c1ccc2c(C3(c4c[nH]c5ccccc45)CCN(C(=O)OC(C)(C)C)CC3)c[nH]c2c1	none (no result: Rce1 inhib, PfM18AAP inh)
O=C1C=C(NCCc2cc(Br)c(O)c(Br)c2)C(=O)c2ncccc21	PLCg1 inh 11.7 (no result: Rce1 inhib, PfM18AAP inh) | PLCg1 ctr inactive | PLCb3 confirm inactive
C[C@H](O)[C@@H]1CN2CCc3c([nH]c4c(-c5ccc6c(c5)OCO6)cccc34)[C@@H]2C[C@@H]1N(C)C(=O)NC1CCCCC1	none (no result: Rce1 inhib, PfM18AAP inh)
CCC(C)N(C(=O)c1ccc(CNC(=O)c2cccc(Br)c2)cc1)C(C)CC (stereo not drawn)	none (no result: Rce1 inhib, PfM18AAP inh)
Cc1c(C(=O)N2CCCCC2)nnn1-c1nonc1N	PLCg1 inh 18.6 | PLCg1 ctr inactive | PLCb3 confirm inactive
